DT40 TDP1 no CPT = qHTS for Inhibitors of human tyrosyl-DNA phosphodiesterase 1 (TDP1): qHTS in cells in absence of CPT. DT40 Tdp1-/- hTDP1 cells, no CPT, ATP luminescence, 48 h. Potency, µM (top dose mostly 46.2 µM), without a hit: at the highest dose activity change, negative = growth inhibition, most hits filed as inhibitors. 420,000 compounds, 15% hits. AID 686978, 2013; also: nearly all actives have a fitted effect of over 55% in size
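Growth of hTDP1-complemented DT40 Tdp1-knockout cells is measured by ATP luminescence after at least 48 hr compound exposure at 37 °C, with DMSO substituting for the 20 nM CPT used in the parallel screen.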
TDP1 cell CPT = DT40-hTDP1 cell growth loss with CPT; chicken DT40 Tdp1-/-;hTDP1 cells + 20 nM CPT, ATP luminescence, 48 h; Potency, µM (titrated, usually from 46.2 µM), without a hit: top-dose activity change, negative = growth inhibition, hits mostly inhibitors; 420,000 compounds, 12% hits; also: nearly all actives have a fitted effect of over 55% in size
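Chicken DT40 Tdp1-/- cells complemented with human TDP1, 400 cells/well, exposed to compounds plus 20 nM camptothecin for at least 48 h at 37 C; viability read as ATP content by CellTiter-Glo luminescence.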
RORgamma inh = ROR gamma (mouse) transcription inhibition | 310,000 compounds, 5.4% hits | Drosophila S2 Gal4-RORgamma UAS-luciferase reporter, 20 h | Potency, µM (titrated, usually from 53.6 µM), without a hit: at the top dose activity change, negative = inhibition, usual class: inhibitors | P51450; also: nearly all actives have a fitted effect of over 60% in size
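Luciferase reporter read in Schneider cells carrying Gal4-RORγ (mouse) and UAS-Photinus luciferase; cells given compound 1 h before 700 uM copper sulfate induction, then incubated 20 h at ambient temperature.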
TDP1 inh = TDP1 (human) enzyme inhibition; recombinant TDP1, AlphaScreen DNA substrate cleavage; Potency, µM (series often up to 130 µM), for inactives: at the top dose activity change, negative = inhibition, actives largely listed as inhibitors; 350,000 compounds, 0.28% hits; AID 485290; also: nearly all actives have a fitted effect of over 40% in size
Target sequence (Q9NUW8 whole entry, looked up): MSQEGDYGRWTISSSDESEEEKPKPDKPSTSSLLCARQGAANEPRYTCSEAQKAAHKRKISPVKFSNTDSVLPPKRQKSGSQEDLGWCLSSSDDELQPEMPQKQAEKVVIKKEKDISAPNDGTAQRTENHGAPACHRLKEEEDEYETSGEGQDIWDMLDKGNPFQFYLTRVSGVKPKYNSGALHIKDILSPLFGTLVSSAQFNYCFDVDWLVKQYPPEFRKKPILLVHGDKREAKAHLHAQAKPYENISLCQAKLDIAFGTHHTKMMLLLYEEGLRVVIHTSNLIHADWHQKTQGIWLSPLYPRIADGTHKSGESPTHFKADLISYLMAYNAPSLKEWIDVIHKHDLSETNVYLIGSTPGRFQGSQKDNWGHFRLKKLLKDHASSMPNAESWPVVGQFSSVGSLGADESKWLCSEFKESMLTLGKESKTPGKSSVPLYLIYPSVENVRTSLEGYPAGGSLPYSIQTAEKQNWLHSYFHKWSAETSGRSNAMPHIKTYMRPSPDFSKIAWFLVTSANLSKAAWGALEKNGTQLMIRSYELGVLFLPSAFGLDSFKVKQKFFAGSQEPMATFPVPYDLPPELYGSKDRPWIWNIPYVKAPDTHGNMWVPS
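Tdp1 1 nM final; 15 min RT w/ cpd; substrate 15 nM, 5 min; beads 10 ug/ml, 10 min; AlphaScreen read. Neg ctrl: no enzyme.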
Gal4-VP16 FLuc = counter-screen for ROR gamma inhibitors: Gal4-VP16 reporter. Drosophila S2 Gal4-VP16 UAS-luciferase, luminescence, 20 h. AID 2546. 310,000 compounds, 3.5% hits. Potency, µM (top dose mostly 53.6 µM), inactives show top-dose activity, negative = inhibition, actives largely listed as inhibitors;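 also: Gal4-VP16 expression switched on by copper sulfate through the metallothionein promoter; nearly all actives have a fitted effect of over 50% in size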
Numbers without * were called inactive; ? = inconclusive; / = not tested or not shown; [ ] = dose if it differs, or a comment. This is a sample that favours compounds with a hit; in the whole collection about 19% have one here. Calls follow the shape of the dose curve; as a rule, active = well fitted curve in the direction sought with a large enough effect; inconclusive = small, poorly fitted or top-dose-only effect, or another doubt; inactive = no such curve, though single readings can be large; an effect the other way counts as inactive or inconclusive. % is scaled to controls: 0 for no effect and ±100 for the full control effect; potency is read from the fitted curve at half-maximal effect.

SMILES	DT40 TDP1 no CPT	TDP1 cell CPT	RORgamma inh	TDP1 inh	Gal4-VP16 FLuc
Cc1sc2nc(CSCC(=O)Nc3ccccc3C#N)[nH]c(=O)c2c1C	16.4µM*	?	11.0%	-2.6%	7.0%
O=C(c1cccs1)N(Cc1cccnc1)c1nc2c(Cl)cccc2s1	?	-21.3%	/	5.2%	/
CCOc1ccc(-c2cn3c(n2)sc2cc(C(=O)NCCCN4CCCCCC4)ccc23)cc1	6.51µM*	5.8µM*	/	2.6%	/
Cc1nn(Cc2ccccc2Cl)c(C)c1NC(=O)c1cc(C(C)C)on1	?	?	/	4.5%	/
C/C(=N\NC(=O)C(=O)Nc1ccc(C)cc1)c1ccncc1	9.2µM*	?	25.1%	6.7%	-9.5%
COc1cccc(C2(CC(=O)N3CCC(c4nc5ccccc5o4)CC3)CC(=O)N(C)C2=O)c1 (centres undefined)	0.7%	6.9%	/	/	/
Cc1ccccc1N1C(=O)CC(c2c[nH]c3ccccc23)C1=O (centres undefined)	-14.0%	-6.8%	0.8%	-2.6%	-7.8%[10 µM]
CCOC(=O)c1cnc(-n2nc(C)cc2C)nc1NC	?	?	1.58µM*	7.4%	5.62µM*
Cc1ccc(S(=O)(=O)N2CCN(S(=O)(=O)N3CCCCC3)CC2)cc1	-0.7%	2.9%	31.4%	4.3%	-7.4%
CCCCNC(=O)CSc1nc2ccccc2c(=O)n1CC1COc2ccccc2O1 (centres undefined)	-22.6%	-26.7%	23.3%	5.1%	-3.9%
COc1cccc(-c2csc(N3CCN(S(=O)(=O)c4ccc(F)cc4)CC3)n2)c1	-28.7%	-5.1%	-24.6%[10 µM]	7.0%	1.0%
CCC(CC)C(C(=O)NCc1ccccc1)N1CCN(c2cccc(C)c2C)CC1 (centres undefined)	5.8µM*	6.51µM*	/	/	/
COCCN(CCOC)c1nc(-c2ccc(Cl)cc2)nc2ccccc12	13µM*	18.4µM*	?	/	6.5%
O=S(=O)(c1ccccc1)c1nc(-c2ccco2)oc1SCc1ccc(F)cc1	?	-16.7%	/	-2.9%	/
CCCCNc1c(-c2ccc(-c3cccc(Cl)c3)cc2)nc2ccccn12	?	?	/	5.1%	/
COc1ccc(-c2cnc3c(NC(C)=O)cc(-c4cccc(C(=O)N(C)C)c4)cn23)cc1OC	13µM*	20.6µM*	/	/	/
CCOc1ccc2[nH]c(C(=O)N/N=C/c3ccc(OC)cc3)cc2c1	0.581µM*	0.581µM*	-17.4%	/	-1.5%
Cn1c(SCc2cccc(C(F)(F)F)c2)nnc1-c1ccco1	-15.8%	-22.0%	33.3%	1.9%	21.8%
COc1ccc(S(=O)(=O)Nc2ccc(NC(C)=O)cc2)cc1Cl	-2.5%	7.5%	-7.0%	0.0%	7.1%
Cc1cc(C)n(-c2nc3ccccc3nc2N2CCCCCC2)n1	?	?	11.2µM*	-6.6%	-12.3%
CCC(CC)C(=O)Nc1nnc(SCC(=O)N2CCN(c3ccccc3OC)CC2)s1	20.6µM*	20.6µM*	41.5%	7.7%	-9.8%
C=C(C)C(=O)c1ccc2c(c1)OCO2	/	/	23.8%	3.1%	0.3%
CN(C)C(=O)c1ccc(S(=O)(=O)NCc2ccccc2Cl)s1	-28.2%	?	/	-3.8%	/
COc1ccc(-c2cc3nc(CCl)[nH]c(=O)c3s2)cc1	4.11µM*	4.61µM*	?	4.6%	10µM*
CNc1nc(-c2ccccn2)nnc1-c1ccccc1	22.4µM*	?	-6.2%	3.9%	3.4%
SMILES	DT40 TDP1 no CPT	TDP1 cell CPT	RORgamma inh	TDP1 inh	Gal4-VP16 FLuc
O=S(=O)(NC1CCCCCCC1)c1ccccc1	?	-21.1%	15.4%	/	-6.8%
CN(C)N1C(N)=C(C#N)C(c2ccccc2Cl)C2=C1CCCC2=O (centres undefined)	-7.9%	3.4%	4.2%	/	13.6%
CC(=O)NNC(=O)CC(=O)Nc1nc(C23CC4CC(CC(C4)C2)C3)cs1	?	?	-6.1%	9.5%	0.9%
CC(C)CCN(C(=O)Nc1ccc(Cl)c(Cl)c1)C1CCN(C(C)C)CC1	14.6µM*	14.6µM*	/	5.2%	/
COc1ccc(-c2csc(-c3c(N)c(C(=O)c4ccccc4)n4ccccc34)n2)cc1OC	2.31µM*	4.11µM*	/	5.1%	/
CC(Nc1ccc(F)cc1F)C(=O)NC(=O)NC1CCCCC1 (centres undefined)	-36.1%	-1.3%	41.7%	4.8%	-5.4%
CCOc1ccc(CNc2ccc3c(c2)ncn3C(C)(C)C)cc1	20.6µM*	?	?	/	-4.3%
COc1ccc(C)cc1NC(=O)c1cc(S(=O)(=O)N2CCN(c3cccc(C)c3C)CC2)ccc1F	-27.5%	-20.9%	/	7.8%	/
COc1ccc(NC(=O)c2oc3ccc(S(=O)(=O)N4CCC5(CC4)OCCO5)cc3c2C)cc1Cl	9.2µM*	8.2µM*	/	5.2%	/
O=C(Nc1nc2c(s1)CCCC2)c1cccs1	20.6µM*	?	?	5.2%	?
CCOC(=O)C1=C(C)N=c2sc(=Cc3cc(Cl)c(OCC(=O)O)c(OC)c3)c(=O)n2C1c1ccccc1Cl (centres undefined)	20.6µM*	?	/	/	/
O=S(=O)(NCCCCCNS(=O)(=O)c1ccccc1)c1ccccc1	25.9µM*	?	-28.3%[0.365 µM]	7.8%	?
O=C(NCc1ccccc1)C(c1cccc2ccccc12)n1c(=O)c(-c2cc3ccccc3[nH]2)nc2ccccc21 (centres undefined)	?	14.6µM*	/	/	/
CCn1cc(CN2CCCC(C(=O)c3ccc(-c4ccccc4)c(F)c3)C2)cn1 (centres undefined)	23.1µM*	18.4µM*	7.6%	/	1.0%
Cc1cc(C(=O)NC2CCCc3c2cnn3-c2ccc(C)c(C)c2)nc(C)n1 (centres undefined)	16.4µM*	?	0.2%	3.4%	-15.7%
CC(=O)Nc1nnc(-c2ccccn2)o1	-20.4%	-2.7%	12.4%	-5.7%	-0.3%
CC1(C)CC(=O)C2=C(C1)Nc1[nH]n(-c3ccccc3)c(=O)c1C2c1ccc2c(c1)OCO2 (centres undefined)	5.17µM*	7.31µM*	16.2%	8.8%	3.6%
